Source: PubChem BioAssay (The Scripps Research Institute Molecular Screening Center)
Hits are enriched below; roughly 2.9% of the tested compounds scored in any of these assays.
ADAM10 inh: ADAM10 inhibition, QFRET primary screen | O14672 | actives 0.62% (n = 370,000) | recombinant ADAM10, EDANS/DABCYL FRET peptide cleavage, 3 h | inhibition, % at 7 µM;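 active means inhibition above a per-campaign cutoff equal to the mean of compounds falling between control-based bounds plus 3 SD, cut at about 20% in these data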;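 further: 0% = DMSO wells while the 100% control is not disclosed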
PLCb3 inh: inhibitors of human phospholipase C beta3; Q01970; actives 0.18% (n = 370,000); inhibition, % at 12.2 µM; Purified PLC-beta3, fluorogenic substrate, fluorescence; in the data active means inhibition above about 11%;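 further: 0% = median of compound wells on plate and 100% = full blocker control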
ADAM17 inh: inhibitors of human ADAM17 | actives 0.83% (n = 370,000) | inhibition, % at 6.95 µM | P78536 | recombinant ADAM17, EDANS/DABCYL FRET peptide cleavage | AID 720648;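 active means inhibition above the mean of compounds lying between control limits plus 3 SD, set per campaign, cut at about 8.5% in these data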;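 further: 0% = DMSO-only wells as the low control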
PLCg1 inh: blocks human PLC-gamma1 enzyme activity; inhibition, % at 12.2 µM; P19174; actives 0.84% (n = 370,000); purified PLC-gamma1, fluorogenic substrate, fluorescence; in the data active means inhibition above about 9.5%
proKLK7 act: proKLK7 (human) activation, primary screen; P49862; purified proKLK7, EDANS-DABCYL substrate fluorescence; 100% is mature enzyme control, 0% vehicle; activation, % at 7 µM; actives 0.9% (n = 370,000);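 active means activation above the mean of all tested compounds plus 3 SD, computed per campaign excluding outliers beyond control limits, cut at about 13% in these data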
proKLK7 act conf: proKLK7 activation, confirmation | actives 68% (n = 3,200) | shares compounds with proKLK7 act | purified proKLK7, EDANS-DABCYL substrate fluorescence; scaled: vehicle 0, mature enzyme 100 | activation, % at 7 µM;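 active means activation, as change over the incubation, above the mean of all tested compounds plus 3 SD, cut at about 13% in these data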
EDANS-DABCYL int: fluorescence interference counter-screen for KLK7 activators. activation, % at 7 µM. actives 80% (n = 3,200). shares compounds with proKLK7 act. EDANS-DABCYL substrate fluorescence interference, no enzyme, 4 h; solvent 0%, active enzyme control 100%. AID 686952;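 active means activation above the all-compound mean plus 3 SD, ignoring values outside control-based bounds, cut at about 4.8% in these data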;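 further: value is the 4 h activation minus the activation read at time zero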
EDANS interf: optically interferes with EDANS-DABCYL fluorescence, kallikrein-7 activator counter-screen. actives 20% (n = 250). AID 720493. shares compounds with proKLK7 act. EC50, µM. EDANS-DABCYL peptide fluorescence interference, no enzyme;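 active means compounds that raise the fluorescence signal in this interference counterscreen, with EC50 at or below 10 µM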;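 further: intact quenched peptide substrate alone read at 355 nm excitation and 520 nm emission; signal is fluorescence gain from T0 to T4 after four hours at room temperature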
* hit, by the source's call; i = inactive; · = not tested or not shown.

SMILES	ADAM10 inh	PLCb3 inh	ADAM17 inh	PLCg1 inh	proKLK7 act	proKLK7 act conf	EDANS-DABCYL int	others
COc1ccc(N(CC(=O)Nc2ccccc2C(=O)NCC(C)C)S(C)(=O)=O)cc1	4.5	5.2	1.1	2.4	-0.6	·	·
CC(=O)Nc1ccc2c(COC(=O)[C@H](C)N3C(=O)C4CCCCC4C3=O)cc(=O)oc2c1 (stereo not given in full)	i	-458.6	i	-329.5	23.9*	3.7	4.7*
OCc1ccccc1CNCc1ccccc1	0.5	-0.1	-0.1	2.3	-0.1	·	·
Cc1ccc(NC(=O)c2ccc(F)cc2)cc1S(=O)(=O)N1CCCCCC1	5.6	8.1	3.8	8.2	0.4	·	·
COc1ccc([C@H]2CC(=O)C=C(c3cc(C=O)ccc3OC)C2)cc1OC	2.9	0.0	-1.8	-0.1	0.0	·	·
OC(CNCC1CCCCC1)COc1ccccc1 (stereo not given)	13.0	0.9	0.4	4.4	-0.4	·	·
CCc1cccc(OCC(=O)Nc2cc(Cl)ccc2-n2cncn2)c1	-2.5	-5.4	0.7	-0.4	0.1	·	·
C=CCNC(=O)CN1c2cccc3cccc(c23)S1(=O)=O	-159.9	-292.4	-70.0	-233.3	13.1*	4.1	7.1*
COc1ccc(Br)cc1S(=O)(=O)NCCN1CCOCC1	9.6	4.2	4.9	2.6	41.5*	-0.1	0.1
COc1cc2c(cc1OC)CN(C(=O)c1ccc(S(=O)(=O)N3CCCC3)cc1)CC2	-2.8	-7.6	-2.2	-1.5	0.1	·	·
Cc1ccc(-c2csc(NC(=O)CCNC(=O)c3ccco3)n2)cc1	-10.7	-5.2	-6.2	-2.1	0.0	·	·
CCOC(=O)C1CCN(S(=O)(=O)c2cccc(-c3cn4cccnc4n3)c2)CC1	i	i	i	i	27.2*	26.1*	-15.5	EDANS interf=>69.5
CCOC(=O)C1=C(C)NC(=O)CC1c1ccccc1 (stereo not given)	-0.6	3.7	0.5	0.3	0.0	·	·
CC1CCN(C(=O)CSc2nnc(-c3cccnc3)n2C2CCCCC2)CC1	4.6	-0.6	2.2	1.6	-0.5	·	·
CCOC(=O)c1nn(-c2ccc(F)cc2)c2nc(-c3ccccc3)c(C#N)c(=O)n12	-416.3	-405.2	-135.0	-382.0	40.1*	138.2*	146.4*
CN(C(=O)C1CCCO1)c1nnc(-c2cnccn2)s1 (stereo not given)	-15.2	-48.9	-10.0	-43.9	53.6*	39.3*	81.2*
CN(C)/C=N/c1nc2nccc(-c3cccc(Cl)c3)n2n1	-294.7	-320.8	-80.8	-239.1	14.6*	34.0*	45.4*
O=C(Oc1ccc2c3c(c(=O)oc2c1)CCC3)c1ccco1	i	i	i	i	577.5*	774.1*	820.1*
CCC1Sc2ccc(S(=O)(=O)CCC(=O)Nc3ccc(NC(C)=O)cc3)cc2NC1=O (stereo not given)	-3.6	-5.4	-1.0	2.9	0.7	·	·
Cc1ccc(S(=O)(=O)NC(C(=O)Oc2ccc3ccc(=O)oc3c2)c2ccccc2)cc1 (stereo not given)	i	i	i	i	63*	329*	377*
O=C(NCc1ccccc1)c1cccc(COc2ccccc2Cl)c1	17.8	-3.2	4.8	-2.2	0.5	·	·
COCCCNC(=O)C[C@H]1C[C@H](C(=O)N2CCOCC2)[C@@]2(C)c3[nH]c4cc(-c5ccco5)ccc4c3CCN2C1=O	i	i	-162.9	i	82.3*	95.2*	129.9*
COc1ccc(-c2cc(C(F)F)n3ncc(C(=O)N4CCN5CCCC5C4)c3n2)cc1 (stereo not given)	i	i	-159.1	i	23.8*	·	·
CN(C)c1ccc2c(=O)cc[nH]c2c1	i	i	i	i	79.6*	72.4*	73.5*
Cc1sc2nc3ccc(NCc4ccco4)nn3c(=O)c2c1C	-126.9	-435.6	-50.2	-352.9	17.1*	74.2*	69.7*
O=C(Nc1ccc(S(=O)(=O)N2CCCC2)cc1)c1c(F)cccc1F	-3.6	-3.4	-1.5	1.7	0.3	·	·
